62 compounds from PubChem BioAssay AID710 (SRMLSC, 2007) can be followed below.

In all, about 98,000 compounds went through this assay and about 150 (0.15%) were called active.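 Rule for the calls: active = growth inhibition above about 50% at one test dose (limit read from the data); inactive = the rest.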 This excerpt belongs to a sample that is enriched for actives.

The nature of this test: growth inhibitors of wild-type E. coli, primary screen, strain BW25113, expanded library, OD600 (AID 710).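 Note: growth measured after 20 h incubation at 37 °C.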 Conditions: OD600 absorbance, at 100 µM, active compounds read high.
For the compound `N/C(=N\OC(=O)Nc1ccc(Cl)c(Cl)c1)c1ncc(C(F)(F)F)cc1Cl`, the growth inhibition was 8% (inactive). The result for `Cc1cc([N+](=O)[O-])ccc1NCc1cccc([N+](=O)[O-])c1` reads -11% (inactive); that for `CCOc1ccccc1C(=O)NCCCn1ccnc1`, 10% (inactive). The result for `O=[N+]([O-])c1ccccc1OCCCCN1CCCCC1` reads 8% (inactive).

For `CN(C)c1nc(N)nc(CSc2ccccn2)n1`, the growth inhibition is -1% (inactive). The result for `Cc1cccc(NC(=O)/C(=C\c2ccco2)NC(=O)c2ccccc2)c1` reads -2% (inactive); that for `CC(=O)N1CCN(C(=O)Nc2cccc(C(F)(F)F)c2)CC1`, 17% (inactive). `COc1ccc(C(C#N)Nc2ccccc2C)cc1` (configuration not stated): the growth inhibition was 5% (inactive).

For the compound `CCOC(=O)C1=C(CN2CCc3ccccc32)NC(=O)NC1c1ccc(Cl)cc1` (configuration not stated), the growth inhibition is -2% (inactive). With `COc1ccccc1CSc1nc2ccccc2[nH]1`, the growth inhibition was 8% (inactive). Consider `CC(C)c1ccc(C(=O)NCCCc2ccccc2)cc1`, for which the growth inhibition is 1% (inactive). Next, `CC1CC(C)CN(C/C=C/c2ccccc2[N+](=O)[O-])C1` (configuration not stated): -1% (inactive); `CC1(C)Cc2nc3sc4c(SCC(=O)NC(c5ccccc5)c5ccccc5)ncnc4c3cc2CO1`: -10% (inactive); `Cc1ccc(N(CC(=O)Nc2cccc(N(C)S(C)(=O)=O)c2)S(C)(=O)=O)cc1`: -5% (inactive). The result for `COC(=O)C1=C(Nc2ccc(OC)cc2)C=C(C)C(C(=O)OC)C1c1ccc(C)cc1` (configuration not stated) reads -13% (inactive); that for `O=C(CNC(=O)c1ccccc1)NCC(=O)OCc1ccc(Cl)cc1`, 1% (inactive); that for `CCOC(=O)c1cc2c(ccn2C)n1CC(=O)N1CCC(C)CC1`, -6% (inactive). The result for `Cc1ccc(C(=O)N2CCN(C(=O)N3CCOCC3)CC2)cc1` reads 0% (inactive); that for `CCCCc1nc(NCCN)c(C#N)c2c1CSC(C)(C)C2`, 33% (inactive); that for `Cc1ccc(Cc2c(C)nc3nc(SCC(=O)NCCN4CCOCC4)nn3c2C)cc1`, -9% (inactive). On to `CSc1ccccc1C(=O)Nc1cccc(C(C)=O)c1`, for which the growth inhibition was -4% (inactive). Next, `Cc1ccc(S(=O)(=O)N(C)C2(C)CCS(=O)(=O)C2)cc1` (configuration not stated): 4% (inactive).

In the case of `O=C1/C(=C/c2cccs2)CCc2ccccc21`, the growth inhibition was 7% (inactive).

`COc1cccc(NC(=O)c2nn(C34CC5CC(CC(C5)C3)C4)cc2[N+](=O)[O-])c1`: the growth inhibition is -6% (inactive). The result for `O/N=C1\CC2(Cc3nonc31)OCCO2` reads -4% (inactive). As for `COc1ccccc1N(C)S(=O)(=O)c1ccc(C(=O)N2CCC(C(N)=O)CC2)cc1`, the growth inhibition was 3% (inactive). The result for `COc1ccccc1NC(=O)c1ccc2nc(N3C(=O)CCC3=O)sc2c1` reads 0% (inactive). As to `N=c1c2c(-c3ccccc3)c(-c3ccccc3)n(Cc3ccccc3)c2ncn1CCCO`, the growth inhibition is 13% (inactive). Next, `NC(N)=N/N=C/c1ccc(OCc2ccc(Cl)cc2Cl)cc1`: 97% (active); `CN(C)C(=O)c1cc(Br)ccc1Cl`: 2% (inactive). As to `Cc1cc(C)c2c(-n3cccc3)c(C(=O)NNS(=O)(=O)c3ccc(F)cc3)sc2n1`, the growth inhibition was 16% (inactive). Consider `O=C(O)CSCC(=O)Nc1cccc(C(F)(F)F)c1`, for which the growth inhibition was 3% (inactive).

With `CSc1ccccc1NC(=O)c1cc(C2CC2)on1`, the growth inhibition was 6% (inactive). For `CCCNC(=O)c1c(N)n(-c2ccc(S(N)(=O)=O)cc2)c2nc3ccccc3nc12`, the growth inhibition was -1% (inactive).

For `c1ccc2c(C[n+]3csc4ccccc43)cccc2c1`, the growth inhibition is -14% (inactive). Next, `Cc1ccc(C2CC2C(=O)NN)cc1` (configuration not stated): -12% (inactive); `COC(=O)c1ccc(NC(=O)c2ccccc2NS(=O)(=O)c2ccccc2)cc1`: 4% (inactive); `Nc1c(-c2ccc(F)cc2)cnn1C1CCS(=O)(=O)C1` (configuration not stated): 15% (inactive). Regarding `COC(=O)CNC(c1ccccc1Cl)c1cc(Br)ccc1NC(=O)CCN1CCOCC1` (configuration not stated), the growth inhibition was -3% (inactive). As for `CCCCCOC(=O)c1ccc(N2C(=O)C3C4C=CC(C4)C3C2=O)cc1` (configuration not stated), the growth inhibition was -5% (inactive). In the case of `CCn1c(/C=C/c2ccc([N+](=O)[O-])o2)nc2ccccc2c1=O`, the growth inhibition is 6% (inactive). Next, `CNC(=S)NNC(=O)c1sccc1OCc1ccccc1`: -7% (inactive).

Take `CCOC(=O)c1nc(C)n(-c2ccc(Cl)cc2Cl)n1`: the growth inhibition is 8% (inactive). In the case of `CCOC(=O)C(=CNc1cccc(C)n1)C(=O)OCC`, the growth inhibition is -6% (inactive). Regarding `Cc1ccc(OCC(=O)Nn2cnc3ccccc32)cc1`, the growth inhibition is 5% (inactive). Take `COc1ccc(-c2cn(-c3ccc(C)cc3)c(=O)n2CC(=O)Nc2ccc(OC)c(OC)c2)cc1`: the growth inhibition was -4% (inactive). The result for `COC(=O)c1sc2ncccc2c1OCc1ccc(Cl)cc1Cl` reads -14% (inactive); that for `Cc1ccc(C)c(N2C(=O)CS/C2=N\NC(=O)c2ccccc2Cl)c1`, 1% (inactive); that for `COc1ccc(CN2CN(C(C)C)CSC2=S)cc1`, 38% (inactive). Next, `Cc1cccc(NC(=O)N(Cc2cc3cc(C)cc(C)c3[nH]c2=O)CC2COCCO2)c1` (configuration not stated): -1% (inactive); `S=c1nccc(-c2cc(Cl)sc2Cl)[nH]1`: 3% (inactive); `CCOCCOCCC(C(=O)O)P(=O)(c1ccccc1)c1ccccc1` (configuration not stated): 7% (inactive). Next, `COc1ccc(NC(=O)CSc2nc(NS(=O)(=O)c3ccc(C)cc3)cc(=O)[nH]2)cc1`: -5% (inactive).

For `CC(C)(C)c1cc2cccnc2n1Cc1ccccc1`, the growth inhibition was 9% (inactive). Consider `CCc1nnc(NC(=O)CCC(=O)NCc2ccccc2OC)s1`, for which the growth inhibition was -2% (inactive). Turning to `C=CCOC(=O)C1=C(C)NC(C)=C(C(=O)OCC=C)C1c1cccs1`, the growth inhibition is 5% (inactive). The result for `COc1cc(/C=C2\SC(=S)N(Nc3ncc(C(F)(F)F)cc3Cl)C2=O)cc(OC)c1OC` reads -7% (inactive). Next, `CCNc1nc(N)nc(-c2cc(Cl)ccc2OC)n1`: 4% (inactive); `CCOC(=O)CN(Cc1ccc(OC)c(OC)c1)S(=O)(=O)c1ccc(OC)cc1`: 0% (inactive); `Cc1ccc(-n2nc3ccc(NC(=O)/C=C/c4ccco4)cc3n2)cc1C`: -1% (inactive). Next, `CCN(CC)C(=O)CSC1c2ccccc2C(=O)N1c1ccccc1` (configuration not stated): 1% (inactive); `Cc1nn(C)c(Oc2ccc(Cl)cc2)c1C=O`: -1% (inactive).
